Results filed as inconclusive are left out. The source holds several records for some structures; these can differ, active in one and inactive in another. The source made the active and inactive calls. How the source made its calls, unless noted: active means hit-call score of the fitted dose curve at least 0.9, where 1 is the maximum; inactive means score below 0.9.
How the values were obtained:
[1] = read-out: Pyruvate Dehydrogenase Kinase 4 (PDK4), PDK4 (gene 5166); assay: LTEA_HepaRG_PDK4: Life Technologies and Expression Analysis (LTEA) Assay for Pyruvate Dehydrogenase Kinase 4 (PDK4) using HepaRG (AID 2283525); conditions: mRNA level, 48 h; actives raise or lower the signal
Procedure, shortened: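 Readout is qRT-PCR of PDK4 transcript, normalized to three housekeeping genes, with bidirectional fitting against 0.5% DMSO vehicle. Differentiated HepaRG cells were treated 48 h in serum-free induction medium, duplicate wells, eight-point half-log series topping at 100 uM.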

[2] = read-out: NAD(P)H dehydrogenase [quinone] 1 (NQO1), NQO1 (gene 1728); assay: LTEA_HepaRG_NQO1: Life Technologies and Expression Analysis (LTEA) Assay for NAD(P)H dehydrogenase [quinone] 1 (NQO1) using HepaRG (AID 2283526); conditions: mRNA level, 48 h; actives raise or lower the signal
Procedure, shortened: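 Transcript induction or suppression is quantified by qRT-PCR in human HepaRG liver cells dosed for 48 hours. Eight half-log concentrations topping at 100 uM are used, with 0.5% DMSO as vehicle and baseline.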

[3] = read-out: Nuclear factor erythroid 2-related factor 2 (Homo sapiens) (UniProt Q16236); assay: LTEA_HepaRG_NFE2L2: Life Technologies and Expression Analysis (LTEA) Assay for Nuclear factor erythroid 2-related factor 2 (NFE2L2) Transcription Factor using HepaRG (AID 2283527); conditions: mRNA level, 48 h; actives raise or lower the signal
Procedure, shortened: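 NFE2L2 transcript level was read by qRT-PCR (housekeeping ACTB/GAPDH/POLR2A normalisation) after 48 h chemical treatment of HepaRG in serum-free induction medium. Duplicate 8-point half-log curves, top 100 uM, 0.5% DMSO vehicle; up- or down-regulation fitted against vehicle.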

[4] = read-out: succinate dehydrogenase complex iron sulfur subunit B (SDHB), SDHB (gene 6390); assay: LTEA_HepaRG_SDHB: Life Technologies and Expression Analysis (LTEA) Assay for succinate dehydrogenase complex iron sulfur subunit B (SDHB) using HepaRG (AID 2283528); conditions: mRNA level, 48 h; actives raise or lower the signal
Procedure, shortened: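 HepaRG, 48 h exposure, 8-pt half-log series from 100 uM in 0.5% DMSO, duplicates. Readout: SDHB mRNA by Fluidigm qRT-PCR vs housekeeping genes; bidirectional fit relative to DMSO.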

[5] = read-out: Signal transducer and activator of transcription 3 (Homo sapiens) (UniProt P40763); assay: LTEA_HepaRG_STAT3: Life Technologies and Expression Analysis (LTEA) Assay for Signal transducer and activator of transcription (STAT3) using HepaRG (AID 2283529); conditions: mRNA level, 48 h; actives raise or lower the signal
Procedure, shortened: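 STAT3 transcript quantified by qRT-PCR against three housekeeping genes (ACTB, GAPDH, POLR2A), fitted both directions relative to DMSO. HepaRG cultures exposed 48 h to eight half-log concentrations, top 100 uM, 0.5% DMSO, serum-free induction medium.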

[6] = read-out: solute carrier (SLCO1B1), SLCO1B1 (gene 10599); assay: LTEA_HepaRG_SLCO1B1: Life Technologies and Expression Analysis (LTEA) Assay for solute carrier (SLCO1B1) using HepaRG (AID 2283530); conditions: mRNA level, 48 h; actives raise or lower the signal
Procedure, shortened: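 SLCO1B1 transcript levels were quantified by TaqMan qRT-PCR using three housekeeping genes for normalization. This followed 48 h chemical exposure (100 uM top, half-log, 8 points, 0.5% DMSO) of HepaRG liver cells, with gain or loss fitted relative to DMSO.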

[7] = read-out: sulfotransferase 2A1 (SULT2A1), SULT2A1 (gene 6822); assay: LTEA_HepaRG_SULT2A1: Life Technologies and Expression Analysis (LTEA) Assay for sulfotransferase 2A1 (SULT2A1) using HepaRG (AID 2283531); conditions: mRNA level, 48 h; actives raise or lower the signal
Procedure, shortened: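 Expression change of SULT2A1, by qRT-PCR with three housekeeping-gene normalization, was scored bidirectionally versus DMSO. Cells: differentiated HepaRG, dosed in duplicate for 48 h across 8 points, highest 100 µM, half-log dilution, 0.5% DMSO.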

[8] = read-out: Transforming Growth Factor (TGFA), TGFA (gene 7039); assay: LTEA_HepaRG_TGFA: Life Technologies and Expression Analysis (LTEA) Assay for Transforming Growth Factor (TGFA) using HepaRG (AID 2283532); conditions: mRNA level, 48 h; actives raise or lower the signal
Procedure, shortened: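 TGFA transcript quantified by qRT-PCR (Fluidigm arrays) against three housekeeping genes, after 48 hours chemical treatment of HepaRG cells. Top concentration 100 uM with half-log dilutions, 8 points, duplicates, 0.5% DMSO.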

[9] = read-out: Transforming Growth Factor (TGFB1), TGFB1 (gene 7040); assay: LTEA_HepaRG_TGFB1: Life Technologies and Expression Analysis (LTEA) Assay for Transforming Growth Factor (TGFB1) Transporter using HepaRG (AID 2283533); conditions: mRNA level, 48 h; actives raise or lower the signal
Procedure, shortened: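 TGFB1 transcript measured by qRT-PCR with normalisation to three housekeeping genes (ACTB, GAPDH, POLR2A); human HepaRG line treated in duplicate for 48 hr with an 8-point series topping at 100 uM, 0.5% DMSO vehicle, bidirectionally fitted.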

[10] = read-out: TIMP1, TIMP1 (gene 7076); assay: LTEA_HepaRG_TIMP1: Life Technologies and Expression Analysis (LTEA) Assay for TIMP1 using HepaRG (AID 2283534); conditions: mRNA level, 48 h; actives raise or lower the signal
Procedure, shortened: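 Bidirectional change in TIMP1 transcript versus 0.5% DMSO, measured by TaqMan qRT-PCR with three housekeeping genes for normalization. HepaRG human liver cells dosed 48 h in duplicate, top concentration 100 uM with half-log dilutions.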

[11] = read-out: Tumor necrosis factor receptor 1 (TNFRSF1A), TNFRSF1A (gene 7132); assay: LTEA_HepaRG_TNFRSF1A: Life Technologies and Expression Analysis (LTEA) Assay for Tumor necrosis factor receptor 1 (TNFRSF1A) using HepaRG (AID 2283535); conditions: mRNA level, 48 h; actives raise or lower the signal
Procedure, shortened: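 mRNA measured by qRT-PCR (TaqMan, Fluidigm arrays) against ACTB/GAPDH/POLR2A housekeepers after 48 h chemical exposure of HepaRG cells. Top concentration 100 uM, half-log 8-point series, duplicates; vehicle 0.5% DMSO, both fit directions.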

[12] = read-out: Cellular tumor antigen p53 (Homo sapiens) (UniProt P04637); assay: LTEA_HepaRG_TP53: Life Technologies and Expression Analysis (LTEA) Assay for Tumor Protein P53 (TP53) using HepaRG (AID 2283537); conditions: mRNA level, 48 h; actives raise or lower the signal
Procedure, shortened: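 HepaRG, 48 h exposure, top 100 uM, half-log 8-point, 0.5% DMSO vehicle, duplicates. Read: TP53 mRNA by TaqMan qRT-PCR, normalised to ACTB/GAPDH/POLR2A; bidirectional fit vs DMSO.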

[13] = read-out: UDP glucuronosyltransferase (UGT1A1), UGT1A1 (gene 54658); assay: LTEA_HepaRG_UGT1A1: Life Technologies and Expression Analysis (LTEA) Assay for UDP glucuronosyltransferase (UGT1A1) using HepaRG (AID 2283538); conditions: mRNA level, 48 h; actives raise or lower the signal
Procedure, shortened: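 Cells are plated, cultured 48 h, switched to serum-free induction medium, then dosed 48 h at eight concentrations (max 100 uM, 0.5% DMSO). RNA is isolated and UGT1A1 expression measured by qRT-PCR; changes versus DMSO are fitted in both directions.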

[14] = read-out: UDP glucuronosyltransferase (UGT1A6), UGT1A6 (gene 54578); assay: LTEA_HepaRG_UGT1A6: Life Technologies and Expression Analysis (LTEA) Assay for UDP glucuronosyltransferase (UGT1A6) using HepaRG (AID 2283539); conditions: mRNA level, 48 h; actives raise or lower the signal
Procedure, shortened: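 Expression was quantified by TaqMan qRT-PCR on Fluidigm arrays with ACTB/GAPDH/POLR2A normalization and bidirectional fitting against 0.5% DMSO. HepaRG cells (~100,000/well) were treated in duplicate for 48 h at eight half-log concentrations up to 100 uM in serum-free induction medium.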

[15] = read-out: X-box binding protein 1 (XBP1), XBP1 (gene 7494); assay: LTEA_HepaRG_XBP1: Life Technologies and Expression Analysis (LTEA) Assay for X-box binding protein 1 (XBP1) using HepaRG (AID 2283540); conditions: mRNA level, 48 h; actives raise or lower the signal
Procedure, shortened: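 XBP1 transcript by qRT-PCR (housekeeping-normalized: ACTB, GAPDH, POLR2A) after 48 h chemical treatment of HepaRG cells, 8-point half-log series topping at 100 uM, vehicle 0.5% DMSO. Gain and loss of signal fitted relative to DMSO.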

[16] = LTEA_HepaRG_LDH_cytotoxicity: Cytotoxicity Assessment in the Life Technologies and Expression Analysis (LTEA) Assay (AID 2283563; active means hit-call score of the fitted dose curve at least 0.9, where 1 is the maximum)
Procedure, shortened: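 LDH release into culture medium read after 48 h chemical treatment of HepaRG cells. Duplicate wells, eight-point half-log series topping at 100 uM, 0.5% DMSO vehicle and baseline.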

[17] = TOX21_p53_BLA_p2_viability: Viability Assessment in the Tox21 HCT-116 p53 Agonism Beta-lactamase Assay, Phase 2 (AID 2283591; active means hit-call score of the fitted dose curve at least 0.9, where 1 is the maximum;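 further: compound exposure lasted 16 h at 37 °C; actives lower the ATP signal meaning cytotoxicity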)
Procedure, shortened: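 Cytotoxicity readout: CellTiter-Glo ATP luminescence, 30 min at room temperature, after the beta-lactamase read. Cells were HCT116 exposed 16 h at 37C to compounds pin-transferred at 217-fold dilution from DMSO stocks.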

[18] = target: Cellular tumor antigen p53 (Homo sapiens) (UniProt P04637); assay: TOX21_p53_BLA_p2_ratio: Tox21 HCT-116 p53 Agonism Beta-lactamase Assay, Ratio, Phase 2 (AID 2283592; active means hit-call score of the fitted dose curve at least 0.9, where 1 is the maximum)
Procedure, shortened: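 Read-out is the blue/green (460/530 nm, 405 nm excitation) ratio after 2 h CCF4-AM loading, fitted as gain versus DMSO. Compounds, pinned at 217-fold dilution from DMSO stocks, stayed 16 h on HCT-116 beta-lactamase reporter cells seeded 5 h earlier.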

[19] = read-out: Thyroid Hormone Responsive (THRSP), THRSP (gene 7069); assay: LTEA_HepaRG_THRSP: Life Technologies and Expression Analysis (LTEA) Assay for Thyroid Hormone Responsive (THRSP) using HepaRG (AID 2283536); conditions: mRNA level, 48 h; actives raise or lower the signal
Procedure, shortened: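 THRSP transcript quantified by Fluidigm qRT-PCR against three housekeeping genes after 48 h chemical exposure of HepaRG cells in serum-free induction medium; eight-point half-log series, top 100 uM, 0.5% DMSO vehicle, duplicate wells.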

[20] = ATG_XTT_Cytotoxicity: Cytotoxicity Assessment in the Attagene TRANS-FACTORIAL HepG2 Assay (AID 2283584; active means hit-call score of the fitted dose curve at least 0.9, where 1 is the maximum)
Procedure, shortened: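 Viability endpoint from XTT after 24 h chemical exposure of reporter-transfected human HepG2 liver cells; signal loss fitted relative to DMSO negative control.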

Measured: AC50

Sequence of Signal transducer and activator of transcription 3 (Homo sapiens) (P40763 whole entry, looked up): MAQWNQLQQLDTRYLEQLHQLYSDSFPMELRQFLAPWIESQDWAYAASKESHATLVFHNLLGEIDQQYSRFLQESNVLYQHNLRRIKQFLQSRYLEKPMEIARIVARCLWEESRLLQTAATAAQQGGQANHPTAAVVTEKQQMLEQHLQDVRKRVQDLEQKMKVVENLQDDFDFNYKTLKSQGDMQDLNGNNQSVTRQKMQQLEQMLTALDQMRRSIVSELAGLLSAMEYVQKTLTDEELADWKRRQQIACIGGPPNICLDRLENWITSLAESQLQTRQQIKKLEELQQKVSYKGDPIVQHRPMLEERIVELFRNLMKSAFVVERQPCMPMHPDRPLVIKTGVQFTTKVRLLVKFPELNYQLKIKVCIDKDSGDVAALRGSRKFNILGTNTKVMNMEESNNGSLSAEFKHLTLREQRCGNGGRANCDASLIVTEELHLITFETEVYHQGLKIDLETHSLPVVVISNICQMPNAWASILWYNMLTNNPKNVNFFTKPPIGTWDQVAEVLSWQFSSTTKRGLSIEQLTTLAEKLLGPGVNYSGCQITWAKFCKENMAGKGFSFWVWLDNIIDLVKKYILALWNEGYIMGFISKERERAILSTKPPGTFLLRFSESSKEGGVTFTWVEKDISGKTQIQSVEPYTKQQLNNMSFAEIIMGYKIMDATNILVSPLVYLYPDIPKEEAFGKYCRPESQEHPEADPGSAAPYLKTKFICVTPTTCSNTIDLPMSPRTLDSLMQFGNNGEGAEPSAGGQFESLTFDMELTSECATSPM
Sequence of Nuclear factor erythroid 2-related factor 2 (Homo sapiens) (Q16236 whole entry, looked up): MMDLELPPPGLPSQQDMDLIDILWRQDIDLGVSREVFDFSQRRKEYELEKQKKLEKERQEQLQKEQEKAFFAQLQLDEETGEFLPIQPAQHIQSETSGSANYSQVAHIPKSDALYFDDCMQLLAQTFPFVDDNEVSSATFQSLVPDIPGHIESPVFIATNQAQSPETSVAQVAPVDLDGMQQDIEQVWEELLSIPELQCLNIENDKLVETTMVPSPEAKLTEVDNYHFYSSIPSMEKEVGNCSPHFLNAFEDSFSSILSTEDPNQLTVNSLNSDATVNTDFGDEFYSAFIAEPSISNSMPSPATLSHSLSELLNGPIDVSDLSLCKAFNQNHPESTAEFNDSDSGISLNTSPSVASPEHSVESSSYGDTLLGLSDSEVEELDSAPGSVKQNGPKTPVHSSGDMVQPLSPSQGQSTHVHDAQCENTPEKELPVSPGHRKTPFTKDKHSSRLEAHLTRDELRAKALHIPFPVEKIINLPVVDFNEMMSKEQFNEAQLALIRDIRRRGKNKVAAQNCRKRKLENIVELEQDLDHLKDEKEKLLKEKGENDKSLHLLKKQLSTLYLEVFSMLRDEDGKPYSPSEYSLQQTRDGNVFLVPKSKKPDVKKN
Sequence of Cellular tumor antigen p53 (Homo sapiens) (P04637 whole entry, looked up): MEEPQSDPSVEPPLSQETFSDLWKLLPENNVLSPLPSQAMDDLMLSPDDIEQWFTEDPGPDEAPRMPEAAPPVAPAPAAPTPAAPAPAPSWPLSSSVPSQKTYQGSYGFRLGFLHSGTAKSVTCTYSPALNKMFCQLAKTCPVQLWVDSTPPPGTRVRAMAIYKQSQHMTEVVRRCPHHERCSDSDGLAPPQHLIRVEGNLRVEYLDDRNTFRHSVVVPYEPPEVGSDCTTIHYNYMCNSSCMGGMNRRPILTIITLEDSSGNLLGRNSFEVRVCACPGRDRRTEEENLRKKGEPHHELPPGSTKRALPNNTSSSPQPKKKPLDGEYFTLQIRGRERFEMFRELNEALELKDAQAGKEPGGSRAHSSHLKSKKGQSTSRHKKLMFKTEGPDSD

CCOC(=O)c1ccc(C2CCC(NC[C@H](O)COc3ccc(O)c(NS(C)(=O)=O)c3)CC2)cc1 (some centres undefined)
inactive: [1] | [2] | [3] | [4] | [5] | [6] | [7] | [8] | [9] | [10] | [11] | [12] | [13] | [14] | [15] | [16]
active: [17] 70.1 µM | [18] 80.4 µM

CC(C)c1cccc(C(C)C)c1N1C(=O)c2ccc(O)cc2C1=O
active: [4] 50 µM | [19] 90.2 µM | [13] 10.8 µM | [17] 66.7 µM | [18] 1.77 µM
inactive: [1] | [2] | [3] | [5] | [6] | [7] | [8] | [9] | [10] | [11] | [12] | [14] | [15] | [16] | [20]

CC[C@H](C)C(=O)O[C@H]1C[C@@H](C)C=C2C=C[C@H](C)[C@H](CC[C@@H]3C[C@@H](O)CC(=O)O3)[C@H]21
inactive: [2] | [3] | [4] | [5] | [6] | [7] | [8] | [9] | [11] | [12] | [14] | [15] | [16] | [17] | [18]
active: [1] 16.9 µM | [13] 0.0554 µM | [17] 44.6 µM | [18] 84.3 µM

Cc1ccc(O)cc1
inactive: [1] | [2] | [3] | [4] | [5] | [6] | [7] | [8] | [9] | [10] | [11] | [12] | [13] | [14] | [15] | [16] | [18]

O=C1CCCCCN1
inactive: [1] | [2] | [3] | [4] | [5] | [6] | [7] | [8] | [9] | [10] | [11] | [12] | [13] | [14] | [15] | [16] | [20] | [17] | [18]

CN(C)c1ccc(Cc2ccc(N(C)C)cc2)cc1
inactive: [1] | [2] | [3] | [4] | [5] | [6] | [7] | [8] | [9] | [10] | [11] | [12] | [15] | [16] | [17] | [18]
active: [13] 11.5 µM | [14] 85.6 µM

Fc1ccccc1[C@@H](F)COC1CCC(Nc2ncnc3[nH]ncc23)CC1 (some centres undefined)
active: [1] 11.7 µM | [2] 26.5 µM | [3] 88.8 µM | [5] 8.85 µM | [6] 71.7 µM | [7] 65.7 µM | [8] 50 µM | [13] 68 µM | [14] 50 µM
inactive: [4] | [9] | [10] | [11] | [12] | [15] | [16] | [17] | [18]

Reference: PubChem BioAssay (EPA / NIEHS)
